Active and inactive are the calls of the source. The calls were made as follows: active = hit-call score of the fitted dose curve at least 0.9, where 1 is the maximum; inactive = score below 0.9.
Assays:
[1] = read-out: Monokine induced gamma interferon (MIG), CXCL9 (gene 4283); assay: BSK_hDFCGF_MIG: BioMAP Diversity Plus: hDFCGF Assay for Monokine induced gamma interferon (MIG) Biomarker Activity (AID 2283063); conditions: primary human foreskin fibroblasts; actives raise or lower the signal
Summary of the method: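 Human primary foreskin fibroblasts in the hDFCGF system, exposed to test chemical for 24 h; MIG measured by ELISA. Bidirectional curve fitting against DMSO negative control as activity baseline.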

[2] = read-out: Matrix Metallopeptidase 1 (MMP1), MMP1 (gene 4312); assay: BSK_hDFCGF_MMP1: BioMAP Diversity Plus: hDFCGF Assay for Matrix Metallopeptidase 1 (MMP1) Biomarker Activity (AID 2283064); conditions: primary human foreskin fibroblasts; actives raise or lower the signal
Summary of the method: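 ELISA read-out of MMP1 from human foreskin fibroblasts (primary skin cells), 24 h post-dose. Gain or loss of signal was fitted bidirectionally versus DMSO negative control; cytotoxicity was checked by SRB in parallel cultures.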

[3] = read-out: Plasminogen activator inhibitor-1 (PAI1), SERPINE1 (gene 5054); assay: BSK_hDFCGF_PAI1: BioMAP Diversity Plus: hDFCGF Assay for Plasminogen activator inhibitor-1 (PAI1) Biomarker Activity (AID 2283066); conditions: primary human foreskin fibroblasts; actives raise or lower the signal
Summary of the method: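 Human skin fibroblast cultures receive chemical for 24 h before PAI-1 is measured by ELISA; signal changes are fitted bidirectionally against DMSO-treated wells.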

[4] = read-out: Intercellular Adhesion Molecule 1 (ICAM1), ICAM1 (gene 3383); assay: BSK_KF3CT_ICAM1: BioMAP Diversity Plus: KF3CT Assay for Intercellular Adhesion Molecule 1 (ICAM1) Biomarker Activity (AID 2283067); conditions: primary human keratinocytes with fibroblasts; actives raise or lower the signal
Summary of the method: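 Cell-surface ICAM-1 was measured by ELISA 24 h after dosing primary human skin keratinocytes co-cultured with fibroblasts. Parallel SRB staining tracked overt cytotoxicity. Gain or loss of signal was fitted relative to DMSO.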

[5] = read-out: Interferon-gamma inducible Protein 10 (IP10), CXCL10 (gene 3627); assay: BSK_KF3CT_IP10: BioMAP Diversity Plus: KF3CT Assay for Interferon-gamma inducible Protein 10 (IP10) Biomarker Activity (AID 2283068); conditions: primary human keratinocytes with fibroblasts; actives raise or lower the signal
Summary of the method: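 KF3CT co-culture (keratinocytes + foreskin fibroblasts), 24 h compound, IP-10 by ELISA; bidirectional fit vs DMSO baseline.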

[6] = BSK_KF3CT_SRB: Viability Assessment in the BioMAP Diversity Plus: KF3CT Assay (AID 2283069); conditions: primary human keratinocytes with fibroblasts;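 also: total protein by sulforhodamine B staining as a cytotoxicity measure; read 24 h after compound addition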
Summary of the method: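 SRB read-out at 560 nm (0.1% stain, TCA-fixed cells) gauges overt cytotoxicity in a human skin keratinocyte–fibroblast co-culture 24 h post-dosing. Signal change was fitted bidirectionally relative to DMSO control.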

[7] = read-out: Interleukin-1 alpha (IL1a), IL1A (gene 3552); assay: BSK_KF3CT_IL1a: BioMAP Diversity Plus: KF3CT Assay for Interleukin-1 alpha (IL1a) Biomarker Activity (AID 2283070); conditions: primary human keratinocytes with fibroblasts; actives raise or lower the signal
Summary of the method: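 Primary skin co-culture (keratinocytes, foreskin fibroblasts), 24 h exposure; ELISA for IL-1a; bidirectional curve fit vs DMSO.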

[8] = read-out: TIMP metallopeptidase inhibitor 2 (TIMP2), TIMP2 (gene 7077); assay: BSK_KF3CT_TIMP2: BioMAP Diversity Plus: KF3CT Assay for TIMP metallopeptidase inhibitor 2 (TIMP2) Biomarker Activity (AID 2283071); conditions: primary human keratinocytes with fibroblasts; actives raise or lower the signal
Summary of the method: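 Measurements come from ELISA detection of TIMP-2 at 24 hours in a dosed human keratinocyte and foreskin fibroblast co-culture. DMSO serves as negative control and baseline.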

[9] = read-out: Transforming growth factor beta 1 (TGFb1), TGFB1 (gene 7040); assay: BSK_KF3CT_TGFb1: BioMAP Diversity Plus: KF3CT Assay for Transforming growth factor beta 1 (TGFb1) Biomarker Activity (AID 2283072); conditions: primary human keratinocytes with fibroblasts; actives raise or lower the signal
Summary of the method: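 TGF-b1 ELISA on a 24 h dosed co-culture of human keratinocytes and foreskin fibroblasts; cytotoxicity tracked in parallel cultures by SRB staining.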

[10] = read-out: C-C motif chemokine 2 (Homo sapiens) (UniProt P13500); assay: BSK_KF3CT_MCP1: BioMAP Diversity Plus: KF3CT Assay for Monocyte Chemoattractant Protein 1 (MCP1/CCL2) Biomarker Activity (AID 2283073); conditions: primary human keratinocytes with fibroblasts; actives raise or lower the signal
Summary of the method: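 ELISA read-out of MCP-1, 24 h post-dose, in primary human skin keratinocytes co-cultured with fibroblasts. Parallel SRB staining monitors cytotoxicity; changes fitted both directions relative to DMSO.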

[11] = read-out: Matrix Metallopeptidase 9 (MMP9), MMP9 (gene 4318); assay: BSK_KF3CT_MMP9: BioMAP Diversity Plus: KF3CT Assay for Matrix Metallopeptidase 9 (MMP9) Biomarker Activity (AID 2283074); conditions: primary human keratinocytes with fibroblasts; actives raise or lower the signal;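 as to AC50: MMP9 protein level quantified by ELISA in the co-culture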
Summary of the method: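 ELISA read-out of MMP-9 at 24 h post-dosing in a co-culture of human skin keratinocytes and foreskin fibroblasts. Gain or loss of signal was fitted in both directions against DMSO.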

[12] = read-out: urokinase plasminogen activator (uPA), PLAU (gene 5328); assay: BSK_KF3CT_uPA: BioMAP Diversity Plus: KF3CT Assay for urokinase plasminogen activator (uPA) Biomarker Activity (AID 2283075); conditions: primary human keratinocytes with fibroblasts; actives raise or lower the signal
Summary of the method: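 Skin co-culture (keratinocytes + foreskin fibroblasts), human primary; 24 h post-dose; uPA by ELISA; gain/loss fit vs DMSO baseline.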

CD40, CD40 (gene 958) = assay: BSK_LPS_CD40: BioMAP Diversity Plus: LPS Assay for CD40 Biomarker Activity (AID 2283076); conditions: primary human HUVEC with PBMC; actives raise or lower the signal
Summary of the method: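 In the LPS system of human endothelial cells with peripheral blood mononuclear cells, CD40 levels were read by ELISA 24 h post-treatment. Signal changes in either direction were fitted against the DMSO baseline, with parallel SRB protein staining.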

[13] = read-out: E-selectin (Homo sapiens) (UniProt P16581); assay: BSK_LPS_Eselectin: BioMAP Diversity Plus: LPS Assay for Eselectin Biomarker Activity (AID 2283077); conditions: primary human HUVEC with PBMC; actives raise or lower the signal
Summary of the method: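 E-selectin ELISA on LPS-stimulated endothelial cell/PBMC co-cultures, read 24 h post-treatment; gains and losses fitted against DMSO. Parallel SRB staining (0.1% SRB after 10% TCA fixation, 560 nm) flags overt cytotoxicity.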

[14] = read-out: Interleukin-8 (IL8), CXCL8 (gene 3576); assay: BSK_LPS_IL8: BioMAP Diversity Plus: LPS Assay for Interleukin-8 (IL8) Biomarker Activity (AID 2283078); conditions: primary human HUVEC with PBMC; actives raise or lower the signal
Summary of the method: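 ELISA read-out of IL-8 after 24 h chemical treatment of LPS-activated endothelial/PBMC human primary co-cultures. Changes either up or down relative to DMSO; overt cytotoxicity checked by sulforhodamine B staining in parallel wells.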

[15] = BSK_LPS_SRB: Viability Assessment in the BioMAP Diversity Plus: LPS Assay (AID 2283079); conditions: primary human HUVEC with PBMC;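 also: total protein by sulforhodamine B absorbance as a cytotoxicity measure; measured one day after compound addition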
Summary of the method: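 SRB viability endpoint: cells fixed with 10% TCA, stained with 0.1% SRB, read at 560 nm, 24 h post-dose. HUVEC/PBMC co-culture; signal change in either direction scored relative to DMSO.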

[16] = read-out: Interleukin-1 alpha (IL1a), IL1A (gene 3552); assay: BSK_LPS_IL1a: BioMAP Diversity Plus: LPS Assay for Interleukin-1 alpha (IL1a) Biomarker Activity (AID 2283080); conditions: primary human HUVEC with PBMC; actives raise or lower the signal
Summary of the method: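 Readout is IL-1a level by ELISA, 24 h post-dose, fitted as gain or loss relative to DMSO. System: LPS-activated human primary co-culture of vascular endothelium and peripheral blood mononuclear cells, with parallel SRB total-protein cytotoxicity.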

[17] = read-out: Monocyte Chemoattractant Protein-1 (MCP1), CCL2 (gene 6347); assay: BSK_LPS_MCP1: BioMAP Diversity Plus: LPS Assay for Monocyte Chemoattractant Protein-1 (MCP1) Biomarker Activity (AID 2283081); conditions: primary human HUVEC with PBMC; actives raise or lower the signal;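 as to AC50: secreted MCP-1 protein quantified by ELISA in culture supernatant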
Summary of the method: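 Secreted MCP-1 read by ELISA at 24 h post-dosing in an LPS-activated co-culture of endothelial cells with peripheral blood mononuclear cells. Fits run in both directions, DMSO as baseline; parallel SRB staining tracks overt cytotoxicity.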

[18] = read-out: TIMP metallopeptidase inhibitor 1 (TIMP1), TIMP1 (gene 7076); assay: BSK_hDFCGF_TIMP1: BioMAP Diversity Plus: hDFCGF Assay for TIMP metallopeptidase inhibitor 1 (TIMP1) Biomarker Activity (AID 2283062); conditions: primary human foreskin fibroblasts; actives raise or lower the signal
Summary of the method: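 TIMP-1 measured by ELISA 24 h after chemical dosing of primary human skin fibroblasts, with gain or loss fitted relative to DMSO. Parallel SRB staining (560 nm) monitored overt cytotoxicity.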

[19] = read-out: Vascular cell adhesion molecule 1 (VCAM1), VCAM1 (gene 7412); assay: BSK_hDFCGF_VCAM1: BioMAP Diversity Plus: hDFCGF Assay for Vascular cell adhesion molecule 1 (VCAM1) Biomarker Activity (AID 2283065); conditions: primary human foreskin fibroblasts; actives raise or lower the signal;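 as to AC50: VCAM-1 protein level quantified by ELISA after 24 h chemical exposure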
Summary of the method: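 ELISA readout of VCAM-1 on human dermal fibroblast primary cultures, 24 h after chemical exposure. Gain or loss of signal fitted in both directions against DMSO baseline.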

Measured: AC50

Chain of E-selectin (Homo sapiens) (P16581 whole entry, looked up): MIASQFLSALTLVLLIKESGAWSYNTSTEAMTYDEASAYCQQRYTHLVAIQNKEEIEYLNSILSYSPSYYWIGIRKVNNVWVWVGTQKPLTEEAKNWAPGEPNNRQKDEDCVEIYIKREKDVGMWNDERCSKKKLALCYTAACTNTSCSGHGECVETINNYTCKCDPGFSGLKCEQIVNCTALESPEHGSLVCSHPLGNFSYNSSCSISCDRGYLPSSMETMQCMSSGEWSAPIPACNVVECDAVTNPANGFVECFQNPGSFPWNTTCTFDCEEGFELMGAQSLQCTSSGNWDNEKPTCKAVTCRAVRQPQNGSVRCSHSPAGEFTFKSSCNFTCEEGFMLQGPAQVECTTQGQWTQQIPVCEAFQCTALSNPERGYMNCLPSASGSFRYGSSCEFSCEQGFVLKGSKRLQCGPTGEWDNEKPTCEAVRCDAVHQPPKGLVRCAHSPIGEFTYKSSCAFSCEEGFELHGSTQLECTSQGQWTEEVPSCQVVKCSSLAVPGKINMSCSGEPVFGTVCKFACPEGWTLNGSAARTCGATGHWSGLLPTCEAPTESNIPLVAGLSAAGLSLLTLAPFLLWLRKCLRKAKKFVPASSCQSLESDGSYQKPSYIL

COc1cc(C=O)ccc1O
not listed: [18] | [19]
inactive: all other assays above

CCCCC(CC)COC(=O)CC(C(=O)OCC(CC)CCCC)S(=O)(=O)O (stereo unspecified)
active: [18] 20 µM | [1] 11.8 µM | [19] 6.62 µM | [3] 9.12 µM | [4] 11.8 µM | [5] 6.69 µM | [6] 8.47 µM | [7] 8.83 µM | [9] 2.66 µM | [10] 3.25 µM | [12] 12 µM | CD40, CD40 (gene 958) 32.3 µM | [13] 38 µM | [14] 31.6 µM | [15] 30.7 µM | [16] 32.3 µM | [17] 30.9 µM

CCCCCC(=O)O
not listed: [2] | [3] | CD40, CD40 (gene 958) | [15] | [19]
inactive: all other assays above

CCCCCCCCCCCCCCCCCC(=O)O
active: [15] 20 µM | [16] 20 µM
not listed: [18]
inactive: all other assays above

CN1CCCC1=O
not listed: [2] | [15] | [19]
inactive: all other assays above

NCCO
not listed: [2] | [11]
inactive: all other assays above

Cc1ccccc1Cl
not listed: [2] | [11] | CD40, CD40 (gene 958) | [15]
inactive: all other assays above

CCOC(=O)C(C)(C)Oc1ccc(Cl)cc1
not listed: [11] | [18]
inactive: all other assays above

Nc1ccc2c(c1)C(=O)c1ccccc1C2=O
not listed: [2] | [3] | [11] | CD40, CD40 (gene 958) | [15]
inactive: all other assays above

COc1ccc2c(c1)c(CC(=O)O)c(C)n2C(=O)c1ccc(Cl)cc1
not listed: [2] | [3] | [11] | [19]
inactive: all other assays above

Nc1ccc(S(=O)(=O)c2ccc(N)cc2)cc1
not listed: [2] | [3] | [11]
inactive: all other assays above

CC=Cc1ccc(O)c(OC)c1
not listed: [2] | [3] | [15]
inactive: all other assays above

O=c1c(O)c(-c2ccc(O)c(O)c2)oc2cc(O)cc(O)c12
inactive: [18] | [19] | [3] | [13] | [16] | [17]
active: [1] 7.18 µM | [5] 17.6 µM | [6] 14.2 µM | [7] 7.22 µM | [8] 20 µM | [9] 20 µM | [10] 24.2 µM | [11] 20 µM | [12] 12.7 µM | CD40, CD40 (gene 958) 28.5 µM | [14] 20 µM | [15] 32.8 µM

C1CCC(SSC2CCCCC2)CC1
active: [19] 38.4 µM | [5] 30 µM | [8] 5.11 µM | [9] 5.33 µM | [11] 13.7 µM | [17] 20 µM
not listed: [2] | [3] | CD40, CD40 (gene 958)
inactive: all other assays above

CCCCCCOCCO
not listed: [2] | [15]
inactive: all other assays above

Source: PubChem BioAssay (EPA / NIEHS)
